Assay results as given in PubChem BioAssay (NCATS).
Records with an inconclusive call do not appear. Calls of active or inactive are those of the source. The call rests on the fitted dose curve; in most records, active means well fitted inhibition curve with a large enough effect; inconclusive means small, poorly fitted or top-dose-only effect; inactive means flat fitted curve, though single readings scatter.

Key:
[1] = qHTS profiling for inhibitors of Plasmodium falciparum proliferation (AID 504749);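 further: 0% = DMSO vehicle and full inhibition = artemisinin control; nearly all actives have a fitted effect of over 60% in size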; settings: P. falciparum in erythrocytes, SYBR Green DNA, 72 h
Procedure, shortened: (§1)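 Quantitative HTS: compounds pinned into medium, infected erythrocytes added (0.3% parasitemia, 2.5% hematocrit), 72 h culture at 37 C under 5% CO2. Saponin/Triton lysis with SYBR Green I, overnight RT, then fluorescence read.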

[2] = test system: 3D7; experiment: as above; settings: P. falciparum in erythrocytes, SYBR Green DNA, 72 h; series mostly up to 28.7 µM
Procedure, shortened: as §1

[3] = test system: 7G8; experiment: as above; settings: P. falciparum in erythrocytes, SYBR Green DNA, 72 h; series mostly up to 28.7 µM
Procedure, shortened: as §1

[4] = test system: AA1029; experiment: as above; settings: P. falciparum in erythrocytes, SYBR Green DNA, 72 h; series mostly up to 28.7 µM
Procedure, shortened: as §1

[5] = test system: AS120; experiment: as above; settings: P. falciparum in erythrocytes, SYBR Green DNA, 72 h; series mostly up to 28.7 µM
Procedure, shortened: as §1

[6] = test system: ATS189; experiment: as above; settings: P. falciparum in erythrocytes, SYBR Green DNA, 72 h; series mostly up to 28.7 µM
Procedure, shortened: as §1

[7] = test system: ATS95; experiment: as above; settings: P. falciparum in erythrocytes, SYBR Green DNA, 72 h; series mostly up to 28.7 µM
Procedure, shortened: as §1

[8] = test system: C2A; experiment: as above; settings: P. falciparum in erythrocytes, SYBR Green DNA, 72 h; series mostly up to 28.7 µM
Procedure, shortened: as §1

[9] = test system: CP185; experiment: as above; settings: P. falciparum in erythrocytes, SYBR Green DNA, 72 h; series mostly up to 28.7 µM
Procedure, shortened: as §1

[10] = test system: CP191; experiment: as above; settings: P. falciparum in erythrocytes, SYBR Green DNA, 72 h; series mostly up to 28.7 µM
Procedure, shortened: as §1

[11] = test system: CP192; experiment: as above; settings: P. falciparum in erythrocytes, SYBR Green DNA, 72 h; series mostly up to 28.7 µM
Procedure, shortened: as §1

[12] = test system: CP194; experiment: as above; settings: P. falciparum in erythrocytes, SYBR Green DNA, 72 h; series mostly up to 28.7 µM
Procedure, shortened: as §1

[13] = test system: CP201; experiment: as above; settings: P. falciparum in erythrocytes, SYBR Green DNA, 72 h; series mostly up to 28.7 µM
Procedure, shortened: as §1

[14] = test system: CP203; experiment: as above; settings: P. falciparum in erythrocytes, SYBR Green DNA, 72 h; series mostly up to 28.7 µM
Procedure, shortened: as §1

[15] = test system: CP211; experiment: as above; settings: P. falciparum in erythrocytes, SYBR Green DNA, 72 h; series mostly up to 28.7 µM
Procedure, shortened: as §1

[16] = test system: CP215; experiment: as above; settings: P. falciparum in erythrocytes, SYBR Green DNA, 72 h; series mostly up to 28.7 µM
Procedure, shortened: as §1

[17] = test system: CP217; experiment: as above; settings: P. falciparum in erythrocytes, SYBR Green DNA, 72 h; series mostly up to 28.7 µM
Procedure, shortened: as §1

[18] = test system: CP237; experiment: as above; settings: P. falciparum in erythrocytes, SYBR Green DNA, 72 h; series mostly up to 28.7 µM
Procedure, shortened: as §1

[19] = test system: CP238; experiment: as above; settings: P. falciparum in erythrocytes, SYBR Green DNA, 72 h; series mostly up to 28.7 µM
Procedure, shortened: as §1

[20] = test system: CP247; experiment: as above; settings: P. falciparum in erythrocytes, SYBR Green DNA, 72 h; series mostly up to 28.7 µM
Procedure, shortened: as §1

[21] = at 28.7 µM (top of the series), parasite line A
[22] = at 28.7 µM (top of the series), parasite line B

CC(=O)Oc1cccc(C)c1
inactive: activity, negative = inhibition [1, 21] 4.88% | activity, negative = inhibition [1, 22] -6.23% | Potency [2] | Potency [3] | Potency [4] | Potency [5] | Potency [6] | Potency [7] | Potency [8] | Potency [9] | outcome [10] | outcome [11] | outcome [12] | outcome [13] | Potency [14] | outcome [15] | Potency [16] | outcome [17] | Potency [18] | Potency [19] | Potency [20]

Nc1ccc(C(=O)Oc2ccccc2)c(O)c1
inactive: activity, negative = inhibition [1, 21] -10.9% | activity, negative = inhibition [1, 22] 5.45% | Potency [2] | Potency [3] | Potency [4] | Potency [5] | Potency [6] | Potency [7] | Potency [8] | Potency [9] | outcome [10] | outcome [11] | outcome [12] | outcome [13] | Potency [14] | outcome [15] | outcome [17] | Potency [18] | Potency [19] | Potency [20]

CC(=O)NCc1c(I)c(NC(C)=O)c(I)c(C(=O)O)c1I
inactive: activity, negative = inhibition [1, 21] 10.9% | activity, negative = inhibition [1, 22] 6.96% | Potency [2] | Potency [3] | Potency [4] | Potency [5] | Potency [6] | Potency [7] | Potency [8] | Potency [9] | outcome [10] | outcome [11] | outcome [12] | outcome [13] | outcome [15] | Potency [16] | outcome [17] | Potency [18] | Potency [19] | Potency [20]

COc1ccccc1Oc1c(NS(=O)(=O)c2ccc(C(C)(C)C)cc2)nc(-c2ncccn2)nc1OCCO
inactive: activity, negative = inhibition [1, 21] -4.92% | activity, negative = inhibition [1, 22] -14.6% | Potency [2] | Potency [3] | Potency [4] | Potency [5] | Potency [6] | Potency [7] | Potency [8] | Potency [9] | outcome [10] | outcome [11] | outcome [12] | outcome [13] | Potency [14] | outcome [15] | outcome [17] | Potency [18] | Potency [19] | Potency [20]

NNC(=O)CP(=O)(c1ccccc1)c1ccccc1
inactive: activity, negative = inhibition [1, 21] 8.38% | activity, negative = inhibition [1, 22] 6.41% | Potency [2] | Potency [3] | Potency [4] | Potency [5] | Potency [6] | Potency [7] | Potency [8] | Potency [9] | outcome [10] | outcome [11] | outcome [12] | outcome [13] | Potency [14] | outcome [15] | Potency [16] | outcome [17] | Potency [18] | Potency [19] | Potency [20]

CN1C(C)(C)CCCC1(C)C
inactive: activity, negative = inhibition [1, 21] 8.89% | activity, negative = inhibition [1, 22] 5.87% | Potency [2] | Potency [3] | Potency [4] | Potency [5] | Potency [6] | Potency [7] | Potency [8] | Potency [9] | outcome [10] | outcome [11] | outcome [12] | outcome [13] | Potency [14] | outcome [15] | Potency [16] | outcome [17] | Potency [18] | Potency [19] | Potency [20]

NC(N)=NCCN1CCCCCCC1
inactive: activity, negative = inhibition ([1]; at 12.8 µM (top of the series), parasite line A) 4.56% | activity, negative = inhibition ([1]; at 12.8 µM (top of the series), parasite line B) 10.2% | Potency [2] | Potency [3] | Potency [4] | Potency [5] | Potency [6] | Potency [7] | Potency [8] | Potency [9] | outcome [10] | outcome [11] | outcome [12] | outcome [13] | Potency [14] | outcome [15] | outcome [17] | Potency [18] | Potency [19] | Potency [20]

O=C(Cn1ccnc1[N+](=O)[O-])NCc1ccccc1
inactive: activity, negative = inhibition [1, 21] 12.6% | activity, negative = inhibition [1, 22] 10.2% | Potency [2] | Potency [3] | Potency [4] | Potency [5] | Potency [6] | Potency [7] | Potency [8] | Potency [9] | outcome [10] | outcome [11] | outcome [12] | outcome [13] | Potency [14] | outcome [15] | Potency [16] | outcome [17] | Potency [18] | Potency [19] | Potency [20]

COc1ccc(C(=O)N2CCN(CC(=O)N3CCOCC3)CC2)cc1
inactive: activity, negative = inhibition [1, 21] 2.87% | activity, negative = inhibition [1, 22] 20.6% | Potency [2] | Potency [3] | Potency [4] | Potency [5] | Potency [6] | Potency [7] | Potency [8] | Potency [9] | outcome [10] | outcome [11] | outcome [12] | outcome [13] | outcome [15] | Potency [16] | outcome [17] | Potency [18] | Potency [19] | Potency [20]

O=C(O)Cc1cn(-c2ccccc2)nc1-c1ccc(Cl)cc1
inactive: activity, negative = inhibition [1, 21] 11.4% | activity, negative = inhibition [1, 22] 9.39% | Potency [2] | Potency [3] | Potency [4] | Potency [5] | Potency [6] | Potency [7] | Potency [8] | Potency [9] | outcome [10] | outcome [11] | outcome [12] | outcome [13] | Potency [14] | outcome [15] | Potency [16] | outcome [17] | Potency [18] | Potency [19] | Potency [20]

CC[N+](CC)(CC(=O)Nc1c(C)cccc1C)Cc1ccccc1
inactive: activity, negative = inhibition [1, 21] 15.1% | activity, negative = inhibition [1, 22] 8.11% | Potency [2] | Potency [3] | Potency [4] | Potency [5] | Potency [6] | Potency [7] | Potency [8] | Potency [9] | outcome [10] | outcome [11] | outcome [12] | outcome [13] | outcome [15] | Potency [16] | outcome [17] | Potency [18] | Potency [19] | Potency [20]

O=C(NCCCN1CCOCC1)c1ccc(Cl)cc1
inactive: activity, negative = inhibition [1, 21] 6.41% | activity, negative = inhibition [1, 22] 5.99% | Potency [2] | Potency [3] | Potency [4] | Potency [5] | Potency [6] | Potency [7] | Potency [8] | Potency [9] | outcome [10] | outcome [11] | outcome [12] | outcome [13] | Potency [14] | outcome [15] | Potency [16] | outcome [17] | Potency [18] | Potency [19] | Potency [20]

CC1CCN(CCCC(=O)c2ccc(F)cc2)CC1
inactive: activity, negative = inhibition [1, 21] 12.5% | activity, negative = inhibition [1, 22] 9.34% | Potency [2] | Potency [3] | Potency [4] | Potency [5] | Potency [6] | Potency [7] | Potency [8] | Potency [9] | outcome [10] | outcome [11] | outcome [12] | outcome [13] | Potency [14] | outcome [15] | Potency [16] | outcome [17] | Potency [19] | Potency [20]
